Screening results as filed in PubChem.
ClpP mod – qHTS Assay for Activators of ClpP. ATP-dependent Clp protease proteolytic subunit (Bacillus subtilis (strain 168)), P80244. purified B. subtilis ClpP, FRET peptide cleavage, 20 min. Potency, µM (top dose mostly 57.5 µM), without a hit: top-dose activity change, negative = active. 340,000 tested, 1.9% active. AID 651965, 2013; active = well fitted falling curve with a large enough effect; inconclusive = small, poorly fitted or top-dose-only effect; inactive = no such curve, though single readings can be large or run the other way; note: potency is the fitted concentration of half-maximal effect; the source files actives as falling curves though it sought activators and does not explain the sign; nearly all actives have a fitted effect of over 65% in size
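Buffer: 100 mM Tris/HCl pH8, 100 mM KCl, 0.05% low protease BSA, 2.5% glycerol, 0.01% Tween-20. ClpP 10 microg/mL final; 20 min RT; delta FRET normalized to ADEP and DMSO controls.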
hERG WT inh – KCNH2 (human, wildtype) channel inhibition; activity change, % at 1.84 µM; AID 720551; 340,000 tested, 0.37% active; U2OS, BacMam KCNH2, thallium flux FluxOr; hits give low values;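 active = maximum activity change below -70%; inconclusive = maximum activity change between -70% and -50%; inactive = maximum activity change above -50%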; note: % is set by controls: 0 for no effect and ±100 for the full control effect
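U2OS cells were transduced with wild-type KCNH2 virus (2.03 x 10^8 / mL) for 4 h at room temperature, then cultured overnight at 37 C. Thallium flux was read with FluxOr dye. Rate constants were normalized to DMSO controls.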
BCR signal inh – chronic active BCR signaling inhibition; ABC-DLBCL IkBa-CBG/CBR reporter, luminescence ratio, 4 h; 340,000 tested, 0.05% active; Potency, µM (titrated, usually from 46.1 µM), without a hit: at the top dose activity change, negative = inhibition, actives largely listed as inhibitors; AID 493014; active = well fitted inhibition curve with a large enough effect in the signal ratio, with a control signal flat, not every such curve was filed as active; inconclusive = small, poorly fitted or top-dose-only effect, or effect the other way, or a change in a side signal; the % refers to the signal ratio;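 note: potency is the fitted concentration of half-maximal effect; plate controls were basal doxycycline-induced cells for no effect and cells given 10 µM MG132 for full effect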
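Doxycycline induced both beetle luciferases in TMD8 lymphoma cells; IKK-driven degradation limits the IkappaBalpha-fused green signal, while red luminescence normalises for cell number and nonspecific effects. Compounds tested up to 46 uM, 4 hrs.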
12-LOX inh – ALOX12 (human) lipoxygenase inhibition. 580,000 tested, 1.1% active. P18054. Potency, µM (series often up to 108 µM), without a hit: top-dose activity change, negative = inhibition, most hits filed as inhibitors. purified 12hLO, xylenol orange hydroperoxide absorbance; active = well fitted inhibition curve with a large enough effect; inconclusive = small, poorly fitted or top-dose-only effect, or another doubt; inactive = no such curve, though single readings can be large or run the other way; note: potency is the fitted concentration of half-maximal effect; % is set by controls: 0 for no effect and ±100 for the full control effect
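Purified human 12hLO at 150 nM in 25 mM Hepes, 0.01% Triton X-100, pH 7.0, preincubated 15 min at room temperature with compound. Reaction started with 40 uM arachidonic acid, 30 min at room temperature. Hydroperoxide measured by Fe-xylenol orange, 573/405 nm absorbance ratio.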
KCNH2 3.1 inh – KCNH2 3.1 (human) potassium channel inhibition; activity change, % (tested at about 1.8 µM); U2OS KCNH2 3.1, thallium flux FluxOr; hits give low values; 340,000 tested, 0.95% active;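 active = maximum activity change below -70%; inconclusive = maximum activity change from -70% to -50%; inactive = maximum activity change above -50%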;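 note: thallium influx rate constant from kinetic fluorescence after stimulation buffer; % is set by controls: 0 for no effect and ±100 for the full control effect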
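U2OS cells transduced with KCNH2 3.1 mutant virus (1.77 x 10^8 /mL, 4 h), plated overnight at 37 C, loaded 45 min with FluxOr dye plus Red40 quencher. Thallium flux rate constant from kinetic reads after stimulation buffer, normalised to controls.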
LDHA inh – inhibitors of human lactate dehydrogenase A; P00338; activity change, % (values are at about 110 or 230 µM); 480,000 tested, 0.15% active; purified LDHA, NADH/diaphorase-resazurin fluorescence; hits give low values; in the data active = activity change below about -30%; inconclusive = mostly about -25% to -30%;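 note: plate controls were DMSO wells for no effect and wells without enzyme for full effect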
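Remaining NADH was detected by diaphorase (0.133 mg/mL) converting 37 µM resazurin to fluorescent resorufin, read at 0 and 20 minutes. The preceding 5-minute room-temperature reaction used 2 nM LDHA, 0.2 mM sodium pyruvate and 0.06 mM NADH at pH 7.4.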
* hit, by the source's call; i = inactive; u = inconclusive; x = no result given. This is a sample that favours compounds with a hit; in the whole collection about 3% have one here.

SMILES	ClpP mod	hERG WT inh	BCR signal inh	12-LOX inh	KCNH2 3.1 inh	LDHA inh
CCOC(=O)C1C(=O)CC(C)(O)C(C(=O)OCC)C1/C=C/c1ccccc1 (centres undefined)	-4%	-1	-4%	10%	-106*	-9
CCCNc1c(NC(=O)c2cc(Cl)ccc2OC)c(=O)oc2ccccc12	x	x	x	u	x	-14
COc1ccc(CCNC(=O)CSc2nc(O)cc(=O)[nH]2)cc1OC	-1%	-1	-1%	0%	-80*	-5
CCNc1nc2ccccc2nc1C(C#N)S(=O)(=O)c1ccc(C)c(C)c1 (centres undefined)	x	x	x	14µM*	x	-9
Nc1ccc2[nH]c(=S)[nH]c2c1	x	-1	x	u	0	0
COc1ccc(C2=CC(c3ccc(C)cc3)n3nnnc3N2)cc1 (centres undefined)	25µM*	0	4%	x	-12	8
CCOc1cc(/C=N/NC(=O)c2cc3c(ccc4ccccc43)o2)ccc1O	-11%	-10	-4%	-8%	-6	0
O=c1c2c(nc3cc(-c4ccccc4Cl)[nH]n13)CCS2	x	i	u	40µM*	-7	-9
O=S1OCCSc2sc(=S)sc2SCCO1	x	x	x	28µM*	x	-1
CCCOc1ccccc1-c1nc2c([nH]1)c(=O)[nH]c(=O)n2C	32µM*	0	5%	16%	-5	2
Cc1ccc(N(CC(=O)Nc2ccc(-c3nc4ccc(C)cc4s3)cc2)S(C)(=O)=O)cc1	11µM*	-1	10%	2%	-6	-8
Cc1ccc(NC(=O)Nc2ccno2)cc1	-4%	1	u	0%	-112*	-19
Cn1c(=O)[nH]c(=O)c2c1nc(SCCN1CCCCC1)n2Cc1ccccc1	1%	-40	u	10%	-74*	3
CCc1cc(=O)oc2c(C)c(O[C@@H]3O[C@H](CO)[C@@H](O)[C@H](O)[C@H]3O)ccc12	28µM*	-9	1%	-5%	-9	-3
N#C/C(=C\c1ccc([N+](=O)[O-])cc1)C(=O)NCCCn1ccnc1	x	2	5%	-25%	10	-2
COc1cc(C2C3C(=O)N(c4ccccc4)C(=O)C3ON2c2ccccc2)cc(OC)c1OC (centres undefined)	1%	-2	2%	27%	-22	-2
COc1cccc(C2CNC3(CCCC(C)C3)c3[nH]c4ccccc4c32)c1OC (centres undefined)	-1%	-3	u	u	-31	0
Cc1ccccc1OCCSc1nc2cc(S(=O)(=O)N(C)C)ccc2o1	x	x	x	u	x	8
Cc1ccc(C(=O)CC(=O)c2ccc(C)cc2C)c(C)c1	x	x	x	15%	x	-3
COc1ccc2c(c1)CCCN2C(=O)c1cc2ccc(Cl)cc2nc1C	x	x	x	u	x	-2
CCN(CC)CC(O)COc1ccc2c(c1)OCO2 (centres undefined)	13µM*	-10	-5%	-27%	16	3
COc1ccc(S(=O)(=O)N(CCc2ccccc2)CC(=O)NC(C)C)cc1	0%	-2	u	32µM*	9	-14
CCCn1c(/C=C/c2ccco2)nc2ccccc21	-27%	-5	-5%	u	-2	1
Cc1c(C)c2ccc(O[C@@H]3O[C@H](CO)[C@@H](O)[C@H](O)[C@H]3O)c(C)c2oc1=O	0%	-8	-1%	0%	0	0
Cc1cc(/C=C/c2nc3c(ccc4ccccc43)s2)cc(C)c1O	x	x	x	6.3µM*	x	-2
CN1CCc2c(sc3c2c(=O)n(-c2ccccc2)c2nnc(SCc4ccc(Cl)cc4)n32)C1	u	-186*	u	-29%	-12	-2
Cc1cccc(C2C3=C(Nc4[nH]n(-c5ccccc5)c(=O)c42)c2ccccc2C3=O)c1 (centres undefined)	0%	-3	u	35µM*	-6	-17
Nc1nc(=S)c2ncn(C3CCCCC3)c2[nH]1	x	-4	x	50µM*	17	-2
